This is a sample that favours compounds with a hit; in the whole collection about 3.1% have one here.
CSC inhib: cancer stem cell viability inhibitors, primary screen, luminescence | cancer stem cell-like cells viability | AID 2717, 2010 | 300,000 tested, 1.1% active | inhibition, % at 7.5 µM; in the data active = inhibition above about 75%; tested in HMLE shEcad cells
PP5 inh: PP5 phosphatase inhibitors, primary screen, biochemical, fluorescence | purified PP5c, OMFP substrate fluorescence | inhibition, % at 6.7 µM | AID 1987, 2009 | Serine/threonine-protein phosphatase 5 (Homo sapiens), P53041 | 320,000 tested, 0.18% active;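 active = inhibition above the campaign's mean inhibition across all tested compounds plus 3 SD, cut at about 9.5% in these data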;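 note: 0% = DMSO only and 100% = 100 µM cantharidin control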
Target sequence (P53041 whole entry, looked up): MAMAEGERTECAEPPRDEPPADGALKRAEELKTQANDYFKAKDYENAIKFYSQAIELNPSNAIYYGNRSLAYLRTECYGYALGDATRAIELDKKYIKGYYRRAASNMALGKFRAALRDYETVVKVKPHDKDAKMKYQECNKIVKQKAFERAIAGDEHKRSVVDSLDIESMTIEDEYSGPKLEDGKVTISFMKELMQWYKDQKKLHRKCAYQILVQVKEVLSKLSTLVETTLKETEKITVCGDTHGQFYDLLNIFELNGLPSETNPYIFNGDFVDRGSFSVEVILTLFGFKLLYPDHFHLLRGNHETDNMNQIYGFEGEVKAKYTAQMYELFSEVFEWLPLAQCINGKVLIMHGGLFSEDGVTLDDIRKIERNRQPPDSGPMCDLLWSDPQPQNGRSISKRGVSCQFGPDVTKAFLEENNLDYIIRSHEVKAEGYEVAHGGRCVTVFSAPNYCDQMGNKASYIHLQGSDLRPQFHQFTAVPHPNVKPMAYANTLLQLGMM
Beta apoptosis: inhibitors of cytokine-induced beta cell apoptosis, primary screen, luminescence | INS-1E cytokine-induced death, ATP luminescence, 48 h; percent of positive-control rescue, neutral wells zero | protection from apoptosis, % (no concentration beside the values) | 300,000 tested, 0.8% active | AID 435005, 2010;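 active = Every replicate reaches about 75%, or at least half do and their mean reaches it too, limit read from the data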;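 note: 0% = cytokine-treated negative control wells and 100% = positive control rescue; higher means more ATP so stronger rescue from cytokine killing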
SKKanGAS inh: S. pyogenes SKKanGAS growth inhibitors in kanamycin, primary screen, streptokinase expression inhibitor project, SKKanGAS strain, BacTiter-Glo luminescence. 6 h. inhibition, % at 7.5 µM. 300,000 tested, 1.3% active. AID 1662, 2009;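 active = mean replicate score, as percent of positive control median, at least 50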;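 note: strain carries kanamycin resistance gene driven by streptokinase promoter and grows in 40 µg/ml kanamycin; loss of luminescence reflects streptokinase promoter inhibition or plain growth inhibition; 0% = median of DMSO wells and 100% = positive control at its reference dose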
PP1 inh: PP1-alpha phosphatase inhibitors, primary screen, counter-screen for PP5 inhibitor project, biochemical, fluorescence, OMFP substrate, single point; 320,000 tested, 0.9% active; Serine/threonine-protein phosphatase PP1-alpha catalytic subunit (Homo sapiens), P62136; inhibition, % at 6.7 µM; purified PP1alpha;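 active = inhibition above the mean inhibition of all tested compounds plus 3 SD, computed separately for each screening campaign, cut at about 15% in these data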
* = called active by the depositor; ? = inconclusive; nt = no result given.

SMILES | CSC inhib | PP5 inh | Beta apoptosis | SKKanGAS inh | PP1 inh
CN1CCN(NC(=O)Nc2cc(Cl)cc(Cl)c2)CC1 | 11 | nt | 4 | 88* | nt
Cc1ccc(OCCN2CCN(CC(O)Cn3c4ccccc4c4ccccc43)CC2)cc1 (stereo not given) | 90* | 8 | -3 | 5 | 9
CC(C)c1nc(SCC(=O)c2c[nH]c3ccccc23)n[nH]1 | -17 | 1 | 3 | -1 | 2
COc1ccc(-c2cc3ncnc(Cl)c3s2)cc1 | 34 | 5 | 4 | 54* | 2
Cc1cc(/C=C2\SC(=Nc3ccc(F)cc3)NC2=O)c(C)n1-c1ccc(S(N)(=O)=O)cc1 | 52 | 3 | 18 | 61* | 0
Cc1ccc(F)c([C@H]2[C@@H]3C=CCC[C@@]3(C)C(=O)N2Cc2ccccc2)c1 | 14 | 1 | -7 | 19 | 1
Cn1c(=O)c2c(nc(Cl)n2CCOc2ccccc2)n(C)c1=O | -8 | -1 | 3 | -6 | 16*
CCOc1ccc(NC(=O)CN2C(=O)NC(CCc3ccccc3)C2=O)cc1OCC (stereo not given) | -1 | nt | -2 | nt | nt
Cc1cc(Nc2ccc(Cl)cc2)nc(-c2ccccc2O)n1 | 28 | nt | -5 | -3 | nt
CCCn1c(Nc2nc3ccccc3n2C)nc2ccccc21 | 104* | 1 | 111* | 9 | 4
CCOC(=O)c1sc(N/N=C/c2ccc(N(C)C)cc2)nc1C | -8 | 2 | -15 | 0 | 2
Cc1c(CCC(=O)O)c(=O)oc2cc3occ(-c4ccc(Cl)cc4)c3cc12 | -5 | 0 | 10 | 63* | 5
Cn1nc(C(F)(F)F)c(-c2ccc(Br)cc2)c1NC(=O)c1nccnc1C(=O)O | -9 | 1 | 4 | -1 | 1
Cc1ccc(CNC(=O)CN(C(=O)C2(C)CC(=O)N=C3C=CC=CN32)c2ccccc2F)cc1 (stereo not given) | -7 | 2 | 3 | 3 | 0
O=C(Cc1nc2ccccc2[nH]1)c1cccc([N+](=O)[O-])c1 | 91* | 0 | 59 | 16 | 5
Cc1ccc(-c2cn(-c3ccccc3)c3[n+]2CCCS3)cc1 | 20 | 0 | 111* | -2 | -1
C/C(CC(=O)Nc1ccccn1)=N\NC(=O)C(=O)Nc1cccc(C)c1 | -2 | 2 | -2 | 1 | 2
Cc1ccc2sc(NNC(=O)c3cc(-c4cccs4)nc4ccccc34)nc2c1C | 38 | 1 | nt | 90* | 2
O=C(CSc1nc2ccccc2s1)N/N=C/c1cc([N+](=O)[O-])ccc1O | 10 | 2 | -2 | 91* | 4
CN(C)/C=C\C(=C/C(=O)C(F)(F)F)Nc1ccccc1Oc1ccccc1 | -10 | 1 | -7 | -4 | 1
Cc1nn(-c2ccccc2)c(N)c1C(c1ccc(C(C)C)cc1)c1c(C)nn(-c2ccccc2)c1N | -6 | 6 | 97* | 17 | 7
COc1cc(/C=N/NC(=O)c2cc(C34CC5CC(CC(C5)C3)C4)[nH]n2)ccc1O | 101* | 1 | -6 | 7 | 2
CC(=O)c1nnn(-c2ccc([N+](=O)[O-])cc2)c1C | nt | 0 | 3 | 8 | -3
O=C(c1cnc(N2CCN(c3ccccn3)CC2)c2ccccc12)N1CCN(c2cccc(Cl)c2)CC1 | 45 | 5 | 75* | 18 | 4
Cc1ccc(-c2nc(N)sc2CC(=O)OCC(=O)NCC2CCCO2)cc1 (stereo not given) | -27 | 1 | -14 | 5 | -1
SMILES | CSC inhib | PP5 inh | Beta apoptosis | SKKanGAS inh | PP1 inh
COc1cccc(-c2cc(C(=O)N/N=C/c3cccc(OC)c3OC)c3ccccc3n2)c1 | -4 | 0 | 4 | 5 | -1
COc1ccc(NC(=O)c2cc3ccccc3cc2O)cc1 | 87* | 2 | -11 | 27 | 1
Nc1ccc(-c2nnnn2-c2ccc(N)cc2)cc1 | -2 | -1 | -7 | -1 | 2
O=C(CC1CC2CCC1C2)NCCc1ccc(Cl)cc1 (stereo not given) | -4 | 0 | 85* | -5 | -1
Cc1occc1C(=O)N/N=C/c1c(O)ccc2ccccc12 | 57 | 3 | 76* | 94* | 8
CCOC(=O)N1CCN(C(=O)c2ccc(CS(=O)Cc3ccc(C)cc3)o2)CC1 (stereo not given) | -1 | -1 | 2 | -1 | -2
CNS(=O)(=O)c1ccc(NC(=O)c2cnn3c(C(F)F)cc(-c4ccccc4)nc23)cc1 | -6 | -3 | 22 | 53* | -3
O=C(N/N=C/c1ccc([N+](=O)[O-])cc1)c1cc2ccccc2o1 | 2 | -1 | -6 | 8 | -4
CC(/C=N/n1c(C2CCCCC2)n[nH]c1=S)=C\c1ccccc1 | 98* | 2 | 17 | 46 | 4
CC(C)(C)NC(=O)CSc1nc2ccc(NC(=O)CSc3nnnn3Cc3ccccc3)cc2s1 | -2 | 6 | 16 | 14 | 16*
CCN(CC(=O)Nc1cc(Cl)ccc1OC)CC(=O)NC1CCS(=O)(=O)C1 (stereo not given) | 3 | 0 | -3 | -4 | -2
O=C(c1ccc(Cn2c(=O)[nH]c3ccsc3c2=O)cc1)N1CCN(c2ccccc2)CC1 | 1 | 2 | -1 | 5 | -3
O=C1CN(C(=O)Cn2ncc(Cl)c(Cl)c2=O)c2ccccc2N1 | nt | nt | nt | 3 | nt
CCN(CC)c1ccc(C=Nc2ccccc2C)c(O)c1 | -11 | 3 | -6 | -6 | -4
COc1ccc(CCNC(=O)CN(c2ccc(OC)c(OC)c2)S(=O)(=O)c2ccc(C)cc2)cc1 | nt | 0 | 4 | 5 | 1
CC(=O)C1CCC2C3CCC4=CC(=O)CC[C@]4(C)[C@@]3(F)C(O)C[C@]12C (stereo not given in full) | 3 | 0 | 0 | -3 | 1
CC(NC(=O)C1CCN(C(=O)Nc2ccccc2)CC1)c1ccccc1Cl (stereo not given) | nt | 0 | 5 | nt | -1
Cc1ccc(C(=O)NC(=S)N2CCN(c3ccc([N+](=O)[O-])cc3)CC2)cc1 | -1 | 3 | -5 | 16 | 2
CC(=O)Nc1ccc(C(=O)Nc2nc(-c3ccccn3)cs2)cc1 | 17 | -5 | 16 | 6 | 4
CCn1c(Cl)c(C=O)s/c1=N\S(=O)(=O)c1ccccc1 | ? | -1 | 117* | -17 | -3
O=C1C(Cl)=C(NCCN2CCCCC2)C(=O)c2ccccc21 | 107* | 3 | 112* | 24 | -4
O=C(OCn1ncc(Cl)c(Cl)c1=O)c1ccc(F)cc1 | nt | 1 | 102* | 4 | -4
CCn1c(SCC(=O)Nc2nc3ccc(C)cc3s2)nc2c(c1=O)SC(C)C2 (stereo not given) | 16 | -3 | 28 | 19 | 16*
CCN(CC)c1ccc(/C=N/NC(=O)c2ccco2)cc1 | 40 | -1 | -3 | 6 | 4
O=C(Nc1nc2ccc(Cl)cc2s1)c1ccco1 | 5 | -2 | 12 | -3 | 2
CCOc1ccc(C(=O)NC(=S)N(Cc2ccccc2)Cc2ccccc2)cc1 | 28 | 7 | 18 | 98* | 0
COc1cccc2c1C(=O)c1c(O)c3c(c(O)c1C2=O)C[C@](O)(C(C)=O)C[C@H]3O[C@@H]1C[C@@H](N)[C@@H](O)[C@@H](C)O1 | 74 | 2 | 44 | 102* | -3
CCCn1c(SCC#N)nc2c(c1=O)C1(CCCC1)Cc1ccccc1-2 | 127* | 3 | 9 | 13 | 2
